# KKLEB cytotox – reduces viability of KKLEB cystic fibrosis airway cells. KKLEB CF airway cells viability, ATPlite luminescence, overnight; hits give low values; cells stimulated with P. aeruginosa culture filtrate. activity change (cytotoxicity), % at 5 µM. 360,000 tested, 0.36% active. AID 602141;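 active = corrected activity change at or below -50% at 5 µM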
# Peg3 promoter – inhibitors of Peg3 promoter | HeLa PEG-Prom luciferase reporter, luminescence, overnight | inhibition, % at 20 µM | 360,000 tested, 1.7% active | AID 588405;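 active = inhibition of at least 50% at 20 µM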
# HIF-2a block – inhibitors of HIF-2a | inhibition, % at 18.8 µM | 786-0 RCC cells HIF-2a reporter, luciferase luminescence, overnight | 360,000 tested, 0.72% active;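 active = inhibition of the luminescence signal of 40% or more relative to plate controls, in a single-dose primary screen at 18.75 µM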
# MITF TRPM1 inh – inhibitors of MITF-driven TRPM1 promoter in melanoma cells | SK-MEL-5 TRPM1 promoter luciferase, 24 h | 330,000 tested, 0.83% active | inhibition, % at 12.5 µM;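 active = mean inhibition across replicates of 60% or more, whatever share of single replicates reaches that level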
# CF NFkB inh – blocks PAF-induced NF-kB reporter in cystic fibrosis cells; KKLEB NF-kB-GFP reporter, GFP fluorescence overnight; inhibition, % at 5 µM; 360,000 tested, 0.86% active; AID 588850;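 active = at least 50% inhibition at 5 µM, scaled per plate between neutral and stimulator controls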;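 also: PAF is a Pseudomonas aeruginosa culture filtrate used as stimulus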
# Shn3 3UTR inh – inhibitors of Schnurri-3 3'UTR reporter in osteoblasts; Clone20 osteoblast Shn3 3'UTR firefly luciferase, 24 h; inhibition, % at 12.5 µM; 360,000 tested, 0.52% active; AID 588674;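 active = mean inhibition of at least 75% with every replicate also reaching 75%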
# CF NFkB inh conf – CF NF-kB inhibition confirmation, single concentration. shares compounds with CF NFkB inh. KKLEB CF airway cells, PAF-induced NF-kB-GFP fluorescence, overnight. inhibition, % at 5 µM. 1,300 tested, 64% active. AID 602472; in the data active = inhibition above about 40%;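 also: stimulus PAF is a Pseudomonas aeruginosa filtrate and not platelet activating factor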
# Numbers stand for hits; . = inactive; / = no result given. Only some compounds are listed: those with a hit (about 2.7% of all), similar ones and a draw of the others.
SMILES,KKLEB cytotox,Peg3 promoter,HIF-2a block,MITF TRPM1 inh,CF NFkB inh,Shn3 3UTR inh,CF NFkB inh conf
O=C1C2C(c3ccccc3)CC=CC2[C@H](c2ccc3ccccc3c2)N1Cc1ccccc1 (stereo partly specified),.,.,.,.,55,.,43
N#CC(C#N)=C1SC(=Nc2ccccc2)C(=Nc2ccccc2)N1c1ccccc1,.,89,.,.,67,.,79
CC(=O)NC(C)(c1ccccc1)c1nc(-c2cnc3ccccc3c2)cs1 (stereo unspecified),.,.,.,/,.,.,/
COC(=O)C[C@H]1C[C@H]2c3cc(NC(=O)Nc4ccc(C(F)(F)F)cc4)ccc3O[C@H]2[C@@H](CO)O1,.,.,.,/,.,.,/
O=[N+]([O-])c1ccc(Oc2ccc(F)cc2)c2ccncc12,.,.,.,.,59,.,63
N#Cc1ccc(C(=O)N2CCCCC2c2cc(C(=O)Nc3ccc4c(c3)OCO4)no2)cc1 (stereo unspecified),.,.,.,/,.,.,/
COc1ccc(OCCN(C)C(=O)c2cccc(S(=O)(=O)N(C)c3ccccc3)c2)cc1,.,.,.,.,.,.,/
O=C(NCCc1ccc(F)cc1)c1coc(=O)c(Br)c1,.,.,.,.,81,.,83
COC(=O)c1c(C)n(-c2ccc(OC)cc2)c2ccc(O)cc12,.,.,.,/,58,.,84
OC[C@@H]1CN(Cc2cccs2)C[C@H](n2cnc3c(NCc4ccc(F)cc4)ncnc32)O1,.,.,.,/,.,.,/
Clc1nc(Cl)c2ncn(-c3ccccc3)c2n1,.,81,.,.,76,.,.
O=c1c2cccc3c2c(nn1CN1CCOCC1)-c1ccccc1-3,.,.,.,.,.,.,/
COc1ccc(NC(=O)N(C)C[C@@H]2OCc3cnnn3CCCC(=O)N([C@H](C)CO)C[C@@H]2C)cc1,.,.,.,/,.,.,/
O=C(CSc1c2c(nc3cc(Cl)ccc13)CCCC2)NCCCN1CCOCC1,.,.,.,.,.,.,/
COc1ccc(S(=O)(=O)N(C(C)=O)c2ccc(OC(C)=O)c3ccccc23)cc1[N+](=O)[O-],.,.,.,71.5,79.4,.,102.2
Cc1nc2ccc(NC(=O)c3ccccc3)cc2s1,.,.,.,.,.,.,/
Oc1ccc(Cl)cc1Cc1cc(Cl)ccc1O,.,.,.,.,77,.,90
O=Cc1ccc([B-](F)(F)F)s1,.,.,.,.,.,.,/
O=C(NCc1ccco1)c1[nH]c(C(F)(F)F)nc1-c1ccccc1,.,.,.,/,.,.,/
Cc1cc(O)ccc1-c1cccc2nccn12,.,.,.,/,.,.,/
COc1ccc2[nH]c3c(c2c1)CC(C)NC3=O (stereo unspecified),.,.,.,.,61,.,71
COC(=O)c1ccc2nc(NC(=O)CCS(=O)(=O)c3ccccc3)sc2c1,.,.,.,.,58,.,.
CCOC(=O)/C=C/C(=O)Nc1cc(S(=O)(=O)Nc2ccc(OC)cc2)ccc1N1CCOCC1,.,.,.,.,63,.,.
CCc1cc2cc3c(cc2nc1SCC(=O)Nc1cc(C)on1)OCO3,.,.,.,.,55,/,43
CN(Cc1ccccc1)C(=O)[C@@H]1CCCN1C(=O)[C@@H]1CCCN1C(=O)c1ccc(Cl)cc1,/,/,.,/,/,/,/
SMILES,KKLEB cytotox,Peg3 promoter,HIF-2a block,MITF TRPM1 inh,CF NFkB inh,Shn3 3UTR inh,CF NFkB inh conf
O=C(c1cc([N+](=O)[O-])ccc1N1CCOCC1)N1CCN(c2ccccc2)CC1,.,.,.,.,53,.,59
Cc1nc(N2CCC(C(N)=O)CC2)c2c(-c3cccs3)csc2n1,.,.,.,.,67,.,68
Oc1ccc(CCNc2ncnc3ccc(Cl)cc23)cc1,.,.,.,.,70,88,89
CCOC(=O)c1cnc2ccc(C(=O)OC)cc2c1Nc1cccc(C(=O)O)c1,.,.,.,.,.,.,/
CCCCC(=O)N(C)c1c(C)nc2ccc(C(=O)Nc3cccc(OC)c3)cn12,.,.,.,/,.,.,/
Cc1cc(C)nc(Sc2ncnc(N)c2[N+](=O)[O-])n1,.,.,.,.,63,.,63
Cc1cc2c(c(=O)n1Cc1cccnc1)C(Cc1ccccc1)C(C#N)=C(N)O2 (stereo unspecified),.,.,.,.,58,.,.
CC(Sc1nc2ncc(Cl)cc2[nH]1)C(=O)Nc1ccccc1[N+](=O)[O-] (stereo unspecified),.,.,.,/,53,.,.
Oc1ccc(Br)cc1-c1nc2cnccn2c1NC1CCCC1,.,.,.,.,80,.,90
CC(C)[C@@H](C(=O)N[C@@H](CCc1ccc(O)cc1)C(=O)O)N(C)C(=O)[C@H](CO)NC(=O)[C@@H](O)[C@H](N)CCCCCCCCl,.,.,.,/,.,.,/
Cc1c(C(=O)NCc2ccccc2)oc2ccc(S(=O)(=O)N3CCC4(CC3)OCCO4)cc12,.,.,.,.,.,.,/
O=C(N=Nc1c(O)[nH]c2ccc(Br)cc12)c1ccco1,.,.,.,/,.,.,/
CC(=O)Nc1nonc1-c1nc2ccccc2n1CC1CC1,.,.,.,.,60,.,45
O=C(Cn1nnc(-c2ccc(F)cc2)n1)N1CCCCC1,.,.,.,.,.,.,/
CC(C)NC(=O)N1Cc2cc(C(=O)NC3CCCC3)nc(-c3cccc(-c4cccnc4)c3)c2[C@@H]1CCO,/,/,.,/,/,/,/
CC(=O)Nc1sc(C)c(C)c1C(=O)OCC(=O)Nc1ccccc1,.,.,.,.,.,.,/
c1ccc(N2CCN(c3ncnc4sc5c(c34)CCC5)CC2)cc1,.,.,.,.,59,.,42
Cc1cc(Br)ccc1NC(=O)CNC(=O)CN1C(=O)NC2(CCCCCC2)C1=O,.,.,.,.,.,.,/
COc1ccccc1NC(=O)N(C)C[C@@H]1OCc2cn(nn2)CCCC(=O)N([C@H](C)CO)C[C@H]1C,.,.,.,/,.,.,/
O=C(CCn1c(=S)[nH]c2cc3c(cc2c1=O)OCO3)NCCc1ccccc1Cl,.,.,.,/,.,.,/
CC(C)C[C@H](CO)Nc1nc(Nc2cccc(Cl)c2)c2ncn(C(C)C)c2n1,.,.,.,/,61,.,76
CCOC(=O)C1CCCN(C(=O)c2ccc(SC(F)(F)F)cc2)CC1 (stereo unspecified),.,.,.,/,.,.,/
CCOC(=O)c1c(C)n(-c2ccc(F)cc2)c2ccc(O)cc12,.,.,.,.,.,.,/

# Assay outcomes (PubChem BioAssay)
